# Screens from PubChem.
# HT1080 IDH1KD tx = qHTS for induction of synthetic lethality in tumor cells producing 2HG: qHTS for the HT-1080-IDH1KD cell line; HT-1080 IDH1 knockdown viability, ATP luminescence, 48 h; Potency, µM (doses to about 46.1 µM), inactives show at the highest dose activity, negative = toxicity, actives largely listed as cytotoxic; actives 2% (n = 360,000);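 further: potency means the concentration at half of the fitted maximal effect; 0% = DMSO wells and -100% = cell-free medium wells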
#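 Viability of IDH1-knockdown HT-1080 fibrosarcoma cells was assessed by CellTiter-Glo after 48 h at 37 °C with titrated compound; concentration-effect curves were classified by fit quality and response size.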
# DT40 TDP1 CPT = qHTS for Inhibitors of human tyrosyl-DNA phosphodiesterase 1 (TDP1): qHTS in cells in presence of CPT; chicken DT40 Tdp1-/-;hTDP1 cells + 20 nM CPT, ATP luminescence, 48 h; Potency, µM (series often up to 46.2 µM), without a hit: at the highest dose activity change, negative = growth inhibition, hits mostly inhibitors; actives 12% (n = 420,000); AID 686979, 2013; further: potency means the concentration at half of the fitted maximal effect; nearly all actives have a fitted effect of over 55% in size
#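 Cell growth measured by CellTiter-Glo luminescence after a minimum 48 h, 37 C compound exposure with 20 nM CPT in Tdp1-knockout DT40 cells stably expressing hTDP1, seeded 400/well; qHTS titration format.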
# TDP1 cell noCPT = qHTS for Inhibitors of human tyrosyl-DNA phosphodiesterase 1 (TDP1): qHTS in cells in absence of CPT; DT40 Tdp1-/- hTDP1 cells, no CPT, ATP luminescence, 48 h; Potency, µM (doses to about 46.2 µM), without a hit: at the highest dose activity change, negative = growth inhibition, hits mostly inhibitors; actives 15% (n = 420,000); further: potency means the concentration at half of the fitted maximal effect; nearly all actives have a fitted effect of over 55% in size
#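 Readout: luminescence from CellTiter-Glo after 30 min in the dark at RT. Cells: DT40 Tdp1-/- with stable hTDP1, 400/well. Exposure: compounds alone, ≥48 hr, 37 °C.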
# IL1B secr inh = qHTS for Inhibitors of Inflammasome Signaling: IL-1-beta AlphaLISA Primary Screen; THP-1 LPS/ATP IL-1B secretion, AlphaLISA, 16 h; hits give low values; activity change, % at 57.5 µM; actives 4.7% (n = 360,000); AID 743279, 2014; in the data active means activity change below about -50%; inconclusive means mostly about -30% to -49%
#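 Secreted IL-1B measured by AlphaLISA bead assay after 16 h compound exposure of THP-1 cells; compounds (final up to 57.5 uM) added 1 h before LPS (250 ng/mL) and ATP (1.25 mM) stimulation; lower signal means less secretion.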
# HT1080NT lethal = qHTS for induction of synthetic lethality in tumor cells producing 2HG: qHTS for the HT-1080-NT fibrosarcoma cell line | actives 1.6% (n = 360,000) | AID 686970, 2013 | Potency, µM (highest dose often 46.1 µM), without a hit: at the highest dose activity, negative = less viability, hits mostly cytotoxic | HT-1080-NT fibrosarcoma viability, CellTiter-Glo ATP luminescence, 48 h;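 further: NT is the 2HG producing partner of a matched IDH1 knockdown line; potency means the concentration at half of the fitted maximal effect; 0% = DMSO-treated cells and -100% = media-only wells without cells; nearly all actives have a fitted effect of over 55% in size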
#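 Luminescent CellTiter-Glo readout after 48 hours of compound exposure at 37 degrees C defined viability of HT-1080-NT cells. Activity was normalized to DMSO wells and cell-free media wells; concentration-response curves were fitted and assigned curve classes.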
# ALOX12 inh = Primary qHTS assay for inhibitors of human arachidonate 12S-lipoxygenase (ALOX12): Round 2; actives 1.1% (n = 580,000); Polyunsaturated fatty acid lipoxygenase ALOX12 (Homo sapiens), P18054; purified 12hLO, xylenol orange hydroperoxide absorbance; Potency, µM (series often up to 108 µM), inactives show top-dose activity change, negative = inhibition, most hits filed as inhibitors; further: potency means the concentration at half of the fitted maximal effect
# Target sequence (P18054 whole entry, looked up): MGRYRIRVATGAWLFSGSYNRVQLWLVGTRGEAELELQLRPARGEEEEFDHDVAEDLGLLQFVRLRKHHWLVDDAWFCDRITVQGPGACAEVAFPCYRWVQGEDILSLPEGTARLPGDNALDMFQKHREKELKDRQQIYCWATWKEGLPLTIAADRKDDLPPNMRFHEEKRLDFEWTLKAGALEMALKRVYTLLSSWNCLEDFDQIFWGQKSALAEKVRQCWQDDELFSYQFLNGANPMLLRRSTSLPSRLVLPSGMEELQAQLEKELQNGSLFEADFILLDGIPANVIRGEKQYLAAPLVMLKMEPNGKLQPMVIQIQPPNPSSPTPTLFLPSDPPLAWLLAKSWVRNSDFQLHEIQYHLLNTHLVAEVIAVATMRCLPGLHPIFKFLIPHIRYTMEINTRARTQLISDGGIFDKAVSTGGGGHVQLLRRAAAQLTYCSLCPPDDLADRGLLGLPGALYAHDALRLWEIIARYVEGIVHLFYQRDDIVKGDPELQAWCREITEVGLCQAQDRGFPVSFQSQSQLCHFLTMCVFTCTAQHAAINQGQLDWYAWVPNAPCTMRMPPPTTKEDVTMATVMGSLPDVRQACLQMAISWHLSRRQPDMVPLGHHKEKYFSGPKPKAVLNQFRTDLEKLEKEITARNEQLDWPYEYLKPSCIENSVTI
#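 Hydroperoxide product was detected by ferrous iron/xylenol orange as the 573 to 405 nm absorbance ratio. Arachidonic acid at 40 uM (final) was turned over for 30 min at room temperature by 150 nM human 12hLO, pH 7.0 Hepes buffer, after 15 min compound preincubation.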
# Numbers without * were called inactive; u = inconclusive; x = no result given; [ ] = dose if it differs, or a comment. The sample as a whole holds a higher share of hits than the screen did. Unless noted, the call rests on the fitted dose curve; in most records, active means well fitted curve in the direction sought with a large enough effect; inconclusive means small, poorly fitted or top-dose-only effect, or another doubt; inactive means no such curve, though single readings can be large; an effect the other way counts as inactive or inconclusive. Unless noted, on the % scale 0 is the no-effect control and ±100 the full control effect.
SMILES,HT1080 IDH1KD tx,DT40 TDP1 CPT,TDP1 cell noCPT,IL1B secr inh,HT1080NT lethal,ALOX12 inh
COc1ccc(-c2nnc(SCC(=O)NCCc3ccccc3)nc2-c2ccc(OC)cc2)cc1,x,u,u,x,x,-22%
O=C(CCc1c[nH]c2ccccc12)Nc1ccc(-c2nnc3n2CCCC3)cc1,x,x,x,x,x,3%
O=C(CSc1nc2ccccc2c(=O)[nH]1)Nc1ccc([N+](=O)[O-])cc1,9.2µM*,u,u,1,u,-20%
O=C(NC1CCCCCC1)c1csc(N2CCN(c3ccccc3)CC2)n1,x,x,x,x,x,-17%
COc1cc(CCCN2C(=S)NC[C@@H]2c2ccccc2)cc(OC)c1OC,-4%,26µM*,16µM*,1,4%,u
CCc1sc(C(=O)OCC(=O)N2CCC(c3ccccc3)=N2)cc1C,x,x,x,x,x,-17%
COc1ccc(F)cc1S(=O)(=O)NCCc1csc2nc(-c3cccc(C)c3)nn12,x,u,u,x,x,0%
CCOC(=O)c1cnn(-c2ccc(OC)cc2)c1C1CCN(C(=O)OC(C)(C)C)CC1,x,u,26µM*,x,x,14µM*
CS(=O)(=O)c1ccc(NC(=O)C2CCCN(C(=O)c3ccc(Cl)cc3)C2)cc1 (stereo not given),-5%,-27%,u,22,8%,1%
Fc1ccc(CN(Cc2ccccc2)C(c2cccs2)c2nnnn2C2CCCCC2)cc1 (stereo not given),-18%,u,16µM*,-28,-5%,0%
Cc1ccc(NC(=O)C[n+]2ccn(C3=C([O-])c4ccccc4C3=O)c2)cc1,-15%,14%,-11%,-3,-9%,17%
O=C(O)Cn1c(C(F)(F)F)nc2ccccc21,11%,2%,-28%,10,15%,-17%
C[C@H](CO)N1C[C@H](C)[C@@H](CN(C)C(=O)Nc2ccc(C(F)(F)F)cc2)Oc2c(NC(=O)CCC(F)(F)F)cccc2C1=O,-7%,u,u,-66*,-14%,-11%
Cn1c(N=Nc2ccccc2)nc2ccccc21,10µM*,8.2µM*,7.3µM*,0,8.2µM*,u
COc1ccccc1NC(=O)Cn1ncc2c1-c1ccccc1OC2,2%,15µM*,u,-22,-3%,-6%
N#Cc1c(N)n[nH]c1CCCNC(=O)c1ccc(Cn2nnc3ccccc32)cc1,x,x,x,x,x,48%
NC(Cc1ccc(C(F)(F)F)cc1)c1csc(NC(=O)Nc2ccccc2Oc2ccccc2)n1 (stereo not given),-6%,u,18µM*,-60*,u,u
CC(C)n1cc(C(=O)c2cc(Br)ccc2O)cc(C#N)c1=O,-1%,u,18µM*,-18,0%,-20%
COc1ccc(C)cc1S(=O)(=O)N1CCN(C/C=C/c2ccccc2)CC1,-5%,u,15µM*,-2,-4%,102%
Cc1cccc(Nc2nnc(SC(C)C#N)s2)c1C (stereo not given),x,x,x,x,x,-1%
CC(C)CN1CCN(C(=O)CCC[C@@H]2[C@H]3CCCN4CCC[C@@H](CN2C(=O)c2ccccc2)[C@@H]34)CC1,x,x,x,x,x,97%
S=c1sc2c(N3CCN(Cc4ccccc4)CC3)ncnc2n1-c1ccccc1,10%,16µM*,23µM*,0,12%,14%
CC(=O)N(c1ccccc1C)C1CCCC1,8%,-7%,u,6,13%,-1%
Brc1ccc(-c2ccnc3nc(-c4ccco4)nn23)s1,x,x,x,x,x,0%
N#Cc1c(-c2ccc(Cl)cc2)c(C#N)c(=O)n(N)c1N,-2%,u,29µM*,-1,-5%,15%
SMILES,HT1080 IDH1KD tx,DT40 TDP1 CPT,TDP1 cell noCPT,IL1B secr inh,HT1080NT lethal,ALOX12 inh
N#Cc1c(C2CC2)cc(C(F)(F)F)[nH]c1=O,x,x,x,x,x,5%
Cn1c(=O)c2c(ncn2Cc2cc(-c3ccccc3)no2)n(C)c1=O,3%[9.24 µM],u,26µM*,0,-29%,9%
COCCc1noc([C@@H]2CN(CC(C)C)C[C@H]2CO)n1,x,x,x,x,x,43%
CCOc1cccc2cc(C(=O)/C=C/c3ccc(C)cc3)c(=O)oc12,x,x,x,x,x,-19%
CC(C)C(=O)Nc1ccc(S(=O)(=O)N2CCC(c3nc4ccccc4[nH]3)CC2)cc1,-19%,u,21µM*,-23,-16%,2%
COc1ccc(CCNC(=O)CCc2c(C)nc3c4c(C)cc(C)nc4nn3c2C)cc1OC,x,u,16µM*,x,x,-17%
CCN(CC)S(=O)(=O)c1ccc(N/N=C/c2cc(OC)ccc2O)nc1,4.6µM*,5.8µM*,6.5µM*,58,8.2µM*,-16%
COc1cc(C(=O)Nc2scc(-c3ccc(Br)cc3)c2C(=O)O)cc(OC)c1OC,7%,-16%,-5%,2,-6%,-62%
O=C(Nc1ccccc1)Nc1ncc([N+](=O)[O-])s1,9.2µM*,6.5µM*,4.6µM*,-87*,9.2µM*,u
O=C(COC(=O)COc1ccc2ccccc2c1)Nc1ccccc1,x,x,x,x,x,0%
C(=C\c1ccccn1)/c1ccccn1,21%,4%,-16%,-6,u,3%
C/C(=N\NC(=O)COc1ccc(C(C)(C)C)cc1)c1cc2ccccc2o1,-17%,0%,u,-25,-1%,-2%
COc1ccc(NC(=O)CCC2CCCN(S(=O)(=O)c3ccc(C)cc3)C2)c(OC)c1 (stereo not given),x,x,x,x,x,-7%
O=C(Nc1ccc2oc(-c3cc(Br)ccc3Cl)nc2c1)c1ccc2ccccc2c1,x,16µM*,12µM*,x,x,u
O=C1Nc2ccccc2C1Cc1ccccc1 (stereo not given),4%,u,-10%,-8,9%,261%
